According to PubChem BioAssay (NCI):
Compounds without any hit were thinned out: in the full panel of roughly 83,000, 20% have a hit.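 Growth was measured after 48 h exposure to one concentration of compound in 96-well plates. Values under 10 count as active.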 Values without a mark were called inactive. Calls of active or inactive are those of the source.

The molecules below were run on HL-60(TB) leukemia (assay: NCI-60 one-dose screen, 48 h (100 = growth as untreated, 0 = no growth, -100 = all killed)). Settings: 10 µM unless noted.
Work on `COc1cc(NC(=O)NCc2ccco2)ccc1-c1ccc(NC(=O)NCc2ccco2)cc1OC` yielded a growth of 57.4%. `O=c1ccn(Cc2cn(-c3c4ccccc4nc4ccccc34)nn2)c(=O)[nH]1` gave a growth of 75.7%. In the case of `Cc1ccc(C(=NN=C(N)N)c2ccc(C)cc2)cc1`, the growth is reported as -28% (active). In the case of `COc1ccc2nc3cc(Cl)ccc3c(NCCNCC(C)O)c2c1` (centres undefined), the growth is reported as 21.8%. For `COC(=O)[C@]12CC[C@@H](C)[C@H](C)[C@@H]1C1=CC[C@@H]3[C@@]4(C)C[C@@H](O)[C@H](O)[C@@](C)(CO)[C@@H]4[C@H](O)C[C@@]3(C)[C@]1(C)CC2`, the growth was -27.4% (active). `CCCCCCCCCCCCCCCCC(=O)O.CCCCCCCCCCCCCCCCCC(=O)O.CCCCCCCCCCCCCCCCCC(=O)O.CCCCCCCCCCCCCCCCCC(=O)O.CCCCCCCCCCCCCCCCCC(=O)O.CO[CH-]OC12COC1CC(O)C1(C)C(O)C(OC(C)O)C3=C(C)C(OC(=O)C(O)C([NH-])c4ccccc4)CC(O)(C(OC(=O)c4ccccc4)C21)C3(C)C.[Cu+].[Zn].[Zn].[Zn].[Zn].[Zn]` (centres undefined) was tested, and the growth was -3.29% (active). `CC(CN(C)C)Oc1ccccc1NC1=C(Cl)C(=O)C(Nc2ccccc2OC(C)CN(C)C)=C(Cl)C1=O` (centres undefined) was tested, and the growth was -41.8% (active). Work on `CCOC(=O)c1c(C(=O)c2cn(C)c3ccc(Br)cc23)c(-c2cn(C)c3ccc(Br)cc23)n(NC(=O)OC(C)(C)C)c1C` yielded a growth of 100% [100 µM]. With `Cc1cc2c(C(=O)NCC#N)cccc2n1-c1nc2c(c(NCc3ccccc3)n1)CCCC2` the growth was -23.5% (active). `O=c1oc2ccc(Br)cc2c(=O)n1-c1ccc(Cl)cc1F` was tested, and the growth was -32.8% (active). `COC(=O)[C@]12CC[C@@H](C)[C@H](C)[C@@H]1C1=CC[C@@H]3[C@@]4(C)C(C=O)=C[C@@](C)(COS(C)(=O)=O)[C@@H]4C(=O)C[C@@]3(C)[C@]1(C)CC2` was tested, and the growth was 31.5%. `O=C(NCCCNC(=O)OCc1ccc2cccc(O)c2n1)OCc1ccc2cccc(O)c2n1` was tested, and the growth was 45.5%. `O=C1/C(=C\c2ccco2)SC(=S)N1CCc1ccc(O)cc1` was tested, and the growth was 76.3%. Work on `O=S(=O)(OCCOS(=O)(=O)c1ccccc1)c1ccccc1` yielded a growth of 92.5%. `COc1cc(-c2nn(C(=O)NCCN3CCN(C)CC3)cc2-c2ccncc2)ccc1Cl` showed a growth of 93.2%. `CC(C)(C)c1cc(/C=N\NC(=O)/C=C/C=C/c2ccc3c(c2)OCO3)c(O)c(C(C)(C)C)c1` was tested, and the growth was 84.1%. Work on `CCOC(=O)/C(C#N)=C(/C)C1CC1` yielded a growth of 110%. For `CCOC(=O)C1=C(C)N=C2SC=C(c3ccc(F)cc3)N2[C@H]1c1cn(-c2ccccc2)nc1-c1ccc(Cl)cc1`, the growth was 88.3%. `CCCCN(C)N=Nc1ccc(C(N)=O)cc1` gave a growth of 73.5%. `CN(C)c1ncc(C#Cc2c(F)cccc2F)c2ccccc12` gave a growth of 59.9%. Work on `O=[N+]([O-])c1cnc(N2CCN(CC3CC3)CC2)nc1N1CCN(CC2CC2)CC1` yielded a growth of 99.2%. In the case of `Oc1ccc(-c2nn(-c3ccccc3)cc2-c2nc3ccccc3s2)cc1`, the growth is reported as 104%. In the case of `Cc1cc(Cl)ccc1Nc1nc(C(F)(F)F)ccc1C(=O)N/N=C/c1ccc(N(C)C)cc1`, the growth is reported as 12.4%. Work on `C[PH+](c1nc2ccccc2nc1[PH+](C)C(C)(C)C)C(C)(C)C.C[PH+](c1nc2ccccc2nc1[PH+](C)C(C)(C)C)C(C)(C)C.[Au+].[Cl-]` (centres undefined) yielded a growth of 12%. `CCN(CC)CCN1CC(=O)Nc2cc(Cl)ccc21` showed a growth of 98.9%. `NC(N)=NN=c1c(=O)c2ccccc2c1=O` showed a growth of 95.2%. For `Cc1cc(C(=O)Nc2cc(Nc3ncccc3-c3ncnc4nc[nH]c34)ccc2F)cc(C(F)(F)F)c1`, the growth was 25.1%. For `CCCCCCn1c(-c2ccc(C(=O)O/N=C(\N)c3ccc4c(c3)OCO4)cc2)nc(-c2ccccc2)c1-c1ccccc1`, the growth was -51.1% (active). In the case of `O=c1cc(/C(=C2/C=CC=N2)c2ccc[nH]2)c2cc(Cl)ccc2o1`, the growth is reported as 85.2%.
